Experimental data from PubChem BioAssay.
Several values for one entry are separate records, joined by “and”; a condition that tells them apart may be missing. Identical values can stand only once. Records with an inconclusive call do not appear. Activity calls are given as the source filed them. Unless noted, the limit is not given here; nearly all actives have AC50 up to about 26 µM.

How the values were obtained:
[1] = growth inhibition of DIPG glioma cells, dose response, cell-based, SU-DIPG-IV, MIPE4.0, CellTiter-Glo, qHTS (AID 1347063; cut-off not given, nearly all actives have AC50 up to about 30 µM;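 also: compound exposure lasted 48 hours before the viability readout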); conditions: SU-DIPG-IV viability, CellTiter-Glo ATP luminescence
[2] = SU-DIPG-VI glioma cell viability, MIPE4.0 library, CellTiter-Glo luminescence, qHTS (AID 1347066; cut-off not given, nearly all actives have AC50 up to about 30 µM;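 also: cells exposed to compound for 48 hours before readout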); conditions: CellTiter-Glo ATP luminescence
[3] = viability loss in pontine glioma line – cell-based, SU-DIPG-XXV, MIPE5.0, CellTiter-Glo, qHTS, dose response (AID 1347065); conditions: CellTiter-Glo ATP luminescence;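 also: cells exposed to compound for 48 hours before ATP readout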
[4] = growth inhibition of DIPG glioma cells, dose response, cell-based, SU-DIPG-XIII, MIPE5.0, CellTiter-Glo, qHTS (AID 1347064; cut-off not given, nearly all actives have AC50 up to about 23 µM;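 as to AC50: cells exposed to compound for 48 hours before the viability read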); conditions: SU-DIPG-XIII viability, CellTiter-Glo ATP luminescence
[5] = JHH-DIPG-1 glioma cell viability, MIPE5.0 library, CellTiter-Glo luminescence, qHTS (AID 1347067); conditions: JHH-DIPG-1 glioma viability, CellTiter-Glo ATP luminescence;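 also: cells exposed to compound for 48 hours before readout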
[6] = growth inhibition of DIPG glioma cells, dose response, cell-based, SU-DIPG-XVII, MIPE5.0, CellTiter-Glo, qHTS (AID 1347060); conditions: SU-DIPG-XVII viability, CellTiter-Glo ATP luminescence;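 also: cells exposed to compound for 48 hours before viability readout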
[7] = molecular target: Mitogen-activated protein kinase 7 (Homo sapiens) (UniProt Q13164); assay: ERK5 transactivation activators in reporter cells, primary screen, cell-based, HTS (AID 1508626;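 active = luciferase signal above three times the same-plate solvent-only control wells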;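 also: luciferase driven by Gal4-ERK5 fusion binding five Gal4 sites before minimal TATA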); conditions: HeLa Gal4-ERK5 transactivation, 18 h, at 5 µM, stronger effect = higher value
[8] = kinase inhibitors against Plasmodium liver-stage infection, cell-based, known kinase inhibitor set, luminescence, hepatoma host viability (AID 624392; call rule not given here;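 also: infected cells incubated roughly two days before readout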); conditions: Plasmodium liver stage in hepatoma cells, luciferase luminescence, concentration not given here; liver cell % of control: measured here: host liver cell viability; parasite % of control: stronger effect = lower value

Sequence of Mitogen-activated protein kinase 7 (Homo sapiens) (Q13164 whole entry, looked up, the tested form may be a part): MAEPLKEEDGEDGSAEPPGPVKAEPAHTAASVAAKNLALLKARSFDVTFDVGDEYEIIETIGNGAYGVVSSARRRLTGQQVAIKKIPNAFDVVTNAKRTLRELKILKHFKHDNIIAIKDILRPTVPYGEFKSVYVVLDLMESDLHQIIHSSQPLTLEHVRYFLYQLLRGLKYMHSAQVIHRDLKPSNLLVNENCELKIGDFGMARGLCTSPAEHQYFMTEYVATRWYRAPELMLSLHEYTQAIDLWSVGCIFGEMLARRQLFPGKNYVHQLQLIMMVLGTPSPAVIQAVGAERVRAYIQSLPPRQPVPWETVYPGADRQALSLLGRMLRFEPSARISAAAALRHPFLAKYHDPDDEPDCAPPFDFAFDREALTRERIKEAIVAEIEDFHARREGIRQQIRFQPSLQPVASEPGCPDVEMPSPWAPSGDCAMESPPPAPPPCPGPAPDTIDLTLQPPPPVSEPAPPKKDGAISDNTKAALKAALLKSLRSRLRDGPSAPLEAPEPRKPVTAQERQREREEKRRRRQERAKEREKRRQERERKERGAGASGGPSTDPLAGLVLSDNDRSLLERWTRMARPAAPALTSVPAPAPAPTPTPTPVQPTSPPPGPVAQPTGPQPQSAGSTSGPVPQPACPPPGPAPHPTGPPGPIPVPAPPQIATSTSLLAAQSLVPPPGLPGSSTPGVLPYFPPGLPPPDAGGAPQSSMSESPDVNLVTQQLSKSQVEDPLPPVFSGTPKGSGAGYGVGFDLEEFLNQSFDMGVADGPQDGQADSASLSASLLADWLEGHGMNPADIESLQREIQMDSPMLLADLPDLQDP

For CC(C)(C)/[N+]([O-])=C/c1ccc(S(=O)(=O)O)cc1S(=O)(=O)O, the outcome [1] was “inactive” and the outcome [2] was “inactive”.
In the case of Oc1ccc(Nc2nc(-c3ccc(Cl)cc3)cs2)cc1, the AC50 [3] is reported as 5.9 µM (active).
With O=C(/C=C/c1c(C(=O)O)[nH]c2cc(Cl)cc(Cl)c12)Nc1ccccc1 the outcome [1] was “inactive” and the outcome [2] was “inactive”.
For O=C(c1ccc(Nc2nccc(-c3cc4ccccc4s3)n2)cc1)N1CCC(N2CCCC2)CC1, the AC50 [1] was 8.33 µM (active), the AC50 [4] was 8.33 µM (active) and the AC50 [3] was 7.42 µM (active). For the same molecule, the AC50 [2] was 18.7 µM (active) and the AC50 [5] was 9.34 µM (active).
In the case of O=c1cc(N2CCOCC2)oc2c(-c3ccccc3)cccc12, the AC50 [1] is reported as 2.64 µM (active) and the outcome [4] is reported as “inactive”.
For CC(C)(Sc1ccc(CCN(CCCCC2CCCCC2)C(=O)NC2CCCCC2)cc1)C(=O)O, the outcome [2] was “inactive”.
For COc1cc2c(cc1O)CC[C@@H]1[C@@H]2CC[C@]2(C)[C@@H](O)CC[C@@H]12, the AC50 [6] was 1.32 µM (active), the AC50 [3] was 1.48 µM (active) and the AC50 [5] was 3.72 µM (active).
In the case of C=CCc1cccc(/C=N/NC(=O)CN2CCN(Cc3ccccc3)CC2)c1O, the AC50 [2] is reported as 16.6 µM (active).
In the case of C[C@H](NC(=O)c1sccc1OCc1ccc(Cl)cc1)c1ccccc1, the AC50 [1] is reported as 18.7 µM (active), the AC50 [4] is reported as 11.8 µM (active) and the AC50 [3] is reported as 16.6 µM (active). The AC50 [5] was 18.6 µM (active).
In the case of C[C@H](NC(=O)Cc1cc(F)cc(F)c1)C(=O)N[C@H](C(=O)OC(C)(C)C)c1ccccc1, the outcome [4] is reported as “inactive” and the outcome [5] is reported as “inactive”.
With C[C@@H](N)C1CCC(C(=O)Nc2ccncc2)CC1 (stereo partly specified) the outcome [1] was “inactive”, the outcome [4] was “inactive” and the outcome [3] was “inactive”. The outcome [2] was “inactive” and the outcome [5] was “inactive”.
With Oc1cc(O)cc(/C=C/c2ccc(O)c(O)c2)c1 the AC50 [4] was 20.9 µM (active) and the AC50 [5] was 16.6 µM (active).
With Cc1ccc(NC(=O)c2cccc(N(C)C)c2)cc1NC(=O)c1ccc(O)cc1 the AC50 [1] was 0.935 µM (active).
In the case of CN(CCOc1ccc(-c2ccc3c(c2)OCO3)cc1C(C)(C)C)CC(=O)O, the AC50 [5] is reported as 23.5 µM (active).
With NC(=O)c1ccc(-c2nc(-c3ccc4c(c3)OCCO4)c(-c3ccccn3)[nH]2)cc1 the AC50 [4] was 13.2 µM (active), the outcome [2] was “inactive” and the AC50 [5] was 20.9 µM (active).
With O=C1c2ccccc2-c2n[nH]c3cccc1c23 the outcome [2] was “inactive”.
In the case of CCOC(=O)C(C)Oc1cccc2c(=O)n(CC(=O)Nc3ccc4c(c3)OCCO4)ccc12 (stereo unspecified), the outcome [1] is reported as “inactive”, the AC50 [4] is reported as 20.9 µM (active) and the outcome [5] is reported as “inactive”.
For Cc1ccccc1C(=O)c1ccc(Nc2ccc(Br)cc2N)cc1Cl, the AC50 [4] was 20.9 µM (active), the AC50 [3] was 18.6 µM (active) and the AC50 [5] was 23.5 µM (active).
With Oc1cc2c(cc1O)C(c1ccccc1)CNCC2 (stereo unspecified) the luciferase signal [7] was 44 AU (inactive).
In the case of Cn1cc(C2=C(c3ccc(Cl)cc3Cl)C(=O)NC2=O)c2ccccc21, the liver cell % of control [8] is reported as 105% and 92.9% and 90.2% and the parasite % of control [8] is reported as 19.2% (inactive) and 24.2% (inactive) and 47.4% (inactive).
In the case of CCSC(=N)N, the luciferase signal [7] is reported as 16 AU (inactive).
